Source: PubChem BioAssay (Sanford-Burnham Center for Chemical Genomics)
ER stress death: protection against thapsigargin ER stress killing – CSM14.1 cells, ATP luminescence, primary screen. CSM14.1 thapsigargin ER stress survival. relative survival (cellular ATP), % at 15 µg/mL (by protocol). 48,000 tested, 0.33% active. AID 1010, 2008;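 active means survival measured by cellular ATP above 50% at 15 µg/ml in the first screen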;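 further: cell death triggered by about 15 µM thapsigargin; ATP read 24 h after thapsigargin was added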
A number is an active result; n = inactive. The entries come from a sample that favours hits as a whole.

SMILES | ER stress death
COc1ccc(C2CC(=O)C3=C(C2)Nc2ccccc2NC3c2ccc(F)c(Br)c2)cc1 (stereo not given) | n
COc1ccc(-c2nc3c(n2O)CCC/C3=N\O)cc1OC | n
COc1ccc(N(C(=O)c2ccccc2F)C2C=CS(=O)(=O)C2)cc1 (stereo not given) | n
COc1ccc(N=Cc2c(C)[nH]n(-c3ccccc3)c2=O)cc1 | n
COc1ccc(C2CC(=O)C3=C(C2)Nc2ccccc2NC3c2ccncc2)cc1OC (stereo not given) | n
COc1cccc(N2C(=O)CC(N3CCN(C(c4ccccc4)c4ccccc4)CC3)C2=O)c1 (stereo not given) | n
Cn1cc(/C=C/c2nc3ccccc3c(=O)n2-c2ccc([N+](=O)[O-])cc2)c2ccccc21 | n
COc1ccc(C2Nc3ccccc3NC3=C2C(=O)CC(C)(C)C3)cc1OCc1ccccc1 (stereo not given) | n
Cc1ccc(C(=O)N/C(=C/c2cccs2)c2nc3ccccc3[nH]2)cc1 | 61.5
CC1=C(C(=O)Nc2ccccc2)C(c2cc(C)cs2)NC(=O)N1 (stereo not given) | n
O=C(NCCCn1ccnc1)NC1CCCCC1 | n
CCOc1cc(C2Nc3ccccc3NC3=C2C(=O)CC(c2ccc(OC)cc2)C3)ccc1OC(=O)C1CC1 (stereo not given) | n
c1ccc2oc(SCCCCSc3nc4ccccc4o3)nc2c1 | n
Cc1ccccc1OCC(=O)Nc1ccc(C(C)C)cc1 | n
Cc1ccc([N+](=O)[O-])cc1-c1ccc(/C=C(\C#N)C(=O)NCc2ccco2)o1 | n
COc1ccc(C(=O)C2C(=O)c3ccccc3C2=Nc2ccccc2)cc1 (stereo not given) | n
COc1cccc(-c2nc3cc(NC(=O)c4ccc(Br)o4)ccc3o2)c1 | n
COc1ccc(C2Nc3ccc(C(=O)c4ccccc4)cc3NC3=C2C(=O)CCC3)cc1 (stereo not given) | n
CCCCOc1ccc(NC(=O)Nc2cc(F)c(F)cc2Cl)cc1 | n
CC(=O)CC(=O)Nc1cc(Cl)ccc1C | 64.7
Clc1cccc(/C=N/N2CCN(C(c3ccccc3)c3ccccc3)CC2)c1 | n
CCC(C)C(NC(=S)Nc1ccccc1)C(=O)O (stereo not given) | n
Cc1ccc(NC(=O)CC2SC(=Nc3ccccc3)N(c3ccccc3)C2=O)cc1 (stereo not given) | n
CCOc1ccccc1NC(=O)c1c(NC(=O)c2ccc(C)cc2)sc2c1CCCC2 | n
COc1ccc(C(=O)N2CCN(Cc3cccc(Oc4ccccc4)c3)CC2)cc1OC | 53
SMILES | ER stress death
COC(=O)C1=C(C)N(C)C(C)=C(C(=O)OC)C1c1ccccc1Br | n
COc1cc(C(=O)N2CCN(Cc3cccc(Oc4ccccc4)c3)CC2)cc(OC)c1OC | n
COc1ccc(C2CC(=O)C3=C(C2)Nc2ccccc2NC3c2cccc(Br)c2)cc1 (stereo not given) | n
O=C(COC(=O)c1ccc(S(=O)(=O)N2CCCCC2)cc1)c1cccc([N+](=O)[O-])c1 | n
CCn1c2ccccc2c2cc(CN3CCN(C(=O)c4ccc([N+](=O)[O-])cc4)CC3)ccc21 | 91
COCC(=O)Nc1cc(Cl)ccc1C | n
Nc1ccc2nc(SCc3nc4ccccc4[nH]3)sc2c1 | n
COc1ccc(C2Nc3ccccc3NC3=C2C(=O)CC(c2ccccc2)C3)c(OC)c1 (stereo not given) | n
O=C1CC(N2CCN(C(c3ccccc3)c3ccccc3)CC2)C(=O)N1c1ccc(F)cc1 (stereo not given) | n
CC(=O)C1=C(O)C(=O)N(CCN2CCNCC2)C1c1ccc(Cl)cc1 (stereo not given) | n
O=[N+]([O-])c1ccc(-c2ccc(N=Cc3nc(-c4ccccc4)oc3O)cc2)cc1 | n
O=C1S/C(=C\c2cccs2)C(=O)N1Cc1ccccc1 | n
COc1ccc(C2CC(=O)C3=C(C2)Nc2ccccc2NC3c2cc(OC)ccc2OC)cc1 (stereo not given) | n
CCn1c2ccccc2c2cc(C3C(C(=O)OCC4CCCO4)=C(C)NC4=C3C(=O)CCC4)ccc21 (stereo not given) | 96.3
O=C(N/C(=C/c1cccs1)c1nc2ccccc2[nH]1)c1ccccc1 | n
COc1ccc(C(=O)NC(c2ccc(OC)cc2)c2ccc(OC)cc2)cc1 | n
O=C1NC(=O)N(c2ccc(Cl)cc2)C(=O)/C1=C\C=C\c1ccco1 | 54.4
CCc1c(C)sc(NC(=O)C(C)Oc2cccc(Cl)c2)c1C#N (stereo not given) | n
O=C(Nc1cccc(S(=O)(=O)c2cccc(NC(=O)c3cccs3)c2)c1)c1cccs1 | 112.6
COc1ccc(C2Nc3ccccc3NC3=C2C(=O)CC(c2ccccc2)C3)cc1 (stereo not given) | n
Cc1ccc(C(=O)N/C(=C/c2cccnc2)c2nc3ccccc3[nH]2)cc1 | n
COc1cc2c(cc1NCc1ccc3c(c1)OCO3)oc1ccccc12 | n
Cc1ccc2c(c1)NC(c1ccc3c(c1)OCO3)C1=C(CC(c3ccccc3)CC1=O)N2 (stereo not given) | 92
Cc1cc(C)cc(NC(=O)COc2ccccc2)c1 | n
Cc1cc(-c2ccc(C(C)C)cc2)c(C#N)c(N)n1 | n
SMILES | ER stress death
Cc1sc(NC(=O)C2CC2c2ccccc2)nc1-c1ccccc1 (stereo not given) | n
COc1cccc(-n2c(/C=C/c3c(C)[nH]c4ccccc34)nc3ccccc3c2=O)c1 | n
Cc1cccc(OCCOc2ccc(/C=N/N3C(=O)CSC3=S)cc2)c1 | n
CCOc1cc(C2C(C(=O)OCC3CCCO3)=C(C)NC3=C2C(=O)CCC3)cc([N+](=O)[O-])c1O (stereo not given) | n
c1ccc(-c2cc(-c3ccccc3)nc(N3CCCCC3)n2)cc1 | n
NC(=O)c1c(NC(=S)NC(=O)c2ccccc2Cl)sc2c1CCC2 | n
CCOc1ccccc1NC(=O)c1c(NC(=O)c2cccc(F)c2)sc2c1CCCCC2 | 52.6
COc1ccc(CNc2ccc3c(c2)ncn3C)cc1 | n
COc1cc2c(cc1OC)C(CC(=O)Nc1ccc(C)cc1C)=NC(C)(C)C2 | 53.0
O=C(CC1SC(=Nc2ccccc2)N(c2ccccc2)C1=O)Nc1ccccc1C(F)(F)F (stereo not given) | 64.6
O=C1CC(c2ccccc2)CC2=C1C(c1ccc(Cl)c(Cl)c1)Nc1ccccc1N2 (stereo not given) | n
O=C1/C(=C\c2cc([N+](=O)[O-])ccc2O)SC(=S)N1c1cccc(C(F)(F)F)c1 | n
NS(=O)(=O)c1cccc(NC(=O)c2cccs2)c1 | n
COc1ccc(C2CC(=O)C3=C(C2)Nc2ccccc2NC3c2ccc(C(F)(F)F)cc2)cc1 (stereo not given) | n
CCOc1cccc(C2Nc3ccccc3NC3=C2C(=O)CC(c2ccc(OC)cc2)C3)c1 (stereo not given) | 106
